The text below walks through data of PubChem BioAssay AID540362 (National Center for Advancing Translational Sciences (NCATS), 2011).

Results filed as inconclusive are left out. Activity calls are given as the source filed them. The call rests on the fitted dose curve; in most records, active means well fitted cell-killing curve with a large enough effect; inconclusive means small, poorly fitted or top-dose-only effect; inactive means flat fitted curve, though single readings scatter.

This experiment in a line: PC3M Cytotoxicity Assay for Compounds that Inhibit the Perinuclear Compartment. As to conditions: PC3M-GFP viability, ATPLite luminescence, 24 h. An excerpt: The perinucleolar compartment (PNC) is a non-membrane-bound nuclear subdomain that is associated with but structurally distinct from the nucleolus. The PNC is a heritable trait, in which the number of PNCs per cell in daughter cells often mimics that of their mother cells. The PNC is heterogeneous in shape, is stable through interphase, disassembles during mitosis, and reassembles in early G1. The PNC is concentrated with newly synthesized RNA polymerase III (pol III) RNAs (MRP RNA, RNAse P H1 RNA, hY RNAs[hY1, 2, 5], Alu RNA, and SRP [7SL] RNA) and RNA binding proteins (nucleolin, PTB, CUG-BP, KSRP, Raver1, Raver2, and Rod). […] Extensive in vitro studies have shown that the PNC is unique to tumor cells and preferentially forms in tumor cells derived from solid tissues. Examination of cancer cell lines from various origins and malignant capacities has shown that PNC prevalence correlates with the malignancy of tumors and has the potential to be developed as a pan-cancer prognostic marker. […] Although the PNC is associated with a DNA locus and a handful of components have been identified, much remains to be investigated regarding the structure and function of the PNC and its mechanistic link to cancer. We have previously shown that PNC prevalence reduction is a valid strategy to identify compounds that can be used to study the structure and function of the PNC. It is necessary, however, to create a screening platform that is able to test a large number of compounds in an automated fashion. Here we report the development and robustness of an automated whole-cell phenotypic image-based screening assay that is capable of identifying such compounds. We conducted a followup assay to measure the effect of the lead candidates on cell health by measuring ATP levels (ATPLite). The highly metastatic PC3M-GFP reporter cell line was used in this study. NIH Chemical Genomics Center [NCGC] NIH Molecular Libraries Probe Centers Network [MLPCN] MLPCN Grant: MH082371-01A2 Assay Submitter (PI): Sui Huang, Northwestern University, Feinberg School of Medicine, Cell and Molecular Biology, Chicago, Illinois.
1. Cells at a density of 75-90% confluency in T175 flasks were harvested using 7 ml TrypLE Express cell dissociation reagent. After dissociation (5 minutes room temperature incubation) 10 ml of complete media was added to the TrypLE/cell suspension. The liquid was transferred to a 50 ml Conical tube and cells were pelleted at 1000 RPM for 5 min. Supernatant was removed and cells were resuspended to a final density of 150-200 cells/ul in complete media. 2. Cells were plated in 5 ul volume (2000 cells/well) into 1536 well White solid bottom plates and allowed to recover and adhere at 37 C in a humidified 5% CO2 incubator for 4 hours. 3. After 4 hour incubation, compound libraries (23 nl of […] in columns 5-48) were transferred to the plates in duplicate using a 1536 well pintool. Camptothecin positive control (59 uM final) was added to column 2 and 1:3 dilutions of camptothecin was added to column 3. DMSO negative controls were present in columns 1 and 4. 4. After a 24 hour incubation in the 37 C incubator, all wells were treated with 3 ul of ATPLite reagent using a multidrop combi dispenser (ThermoFisher). Bubbles that formed during dispensing were removed by spinning the plates for 1 minutre at 1500 RPM on a table top centrifuge. 5. Luminescencent signal was detected on a Viewlux CCD based imager (PerkinElmer) with a clear filter and a 30 second integration time. The PC3M cell line stably expressing the PTB-GFP was provided by Sui Huang of Northwestern University. The media and cell culture reagents were purchased from Invitrogen (Carlsbad, CA), ATPLite came from PerkinElmer.
For orientation: ATP-based viability assays read luminescence as a measure of living cells.
In the case of `N=c1c2c(-c3ccccc3)c(-c3ccccc3)n(Cc3ccco3)c2ncn1CCO`, the Potency is 19.9 µM (active). For the compound `N=c1c2c(-c3ccccc3)c(-c3ccccc3)n(Cc3ccco3)c2ncn1Cc1ccccc1`, the Potency is 19.9 µM (active).

As to `CC(C)Cn1cnc2c(c(-c3ccccc3)c(-c3ccccc3)n2Cc2ccco2)c1=N`, the Potency is 19.9 µM (active).

For the compound `N=c1c2c(-c3ccccc3)c(-c3ccccc3)n(Cc3ccco3)c2ncn1Cc1ccco1`, the Potency was 19.9 µM (active). As for `N=c1c2c(-c3ccccc3)c(-c3ccccc3)n(Cc3ccco3)c2ncn1CCCn1ccnc1`, the figure is 25 µM (active); as for `N=c1c2c(-c3ccccc3)c(-c3ccccc3)n(Cc3ccccc3)c2ncn1CCCn1ccnc1`, 19.9 µM (active).
